Source: PubChem (NMMLSC)
RGS8-Gao reg – RGS8-Galphao binding modulators, primary screen, biochemical, multiplexed bead flow cytometry. AID 1423, 2008. Guanine nucleotide-binding protein G(o) subunit alpha (Homo sapiens), P09471. actives lie on both sides. 220,000 tested, 0.34% active. response (percent of control binding), % at 10 µM; in the data active = response below about 60% or above about 140%; inactive = in between;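 also: Galphao activated as the GDP aluminium fluoride complex binding bead-coupled RGS8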
Target sequence (P09471 whole entry, looked up): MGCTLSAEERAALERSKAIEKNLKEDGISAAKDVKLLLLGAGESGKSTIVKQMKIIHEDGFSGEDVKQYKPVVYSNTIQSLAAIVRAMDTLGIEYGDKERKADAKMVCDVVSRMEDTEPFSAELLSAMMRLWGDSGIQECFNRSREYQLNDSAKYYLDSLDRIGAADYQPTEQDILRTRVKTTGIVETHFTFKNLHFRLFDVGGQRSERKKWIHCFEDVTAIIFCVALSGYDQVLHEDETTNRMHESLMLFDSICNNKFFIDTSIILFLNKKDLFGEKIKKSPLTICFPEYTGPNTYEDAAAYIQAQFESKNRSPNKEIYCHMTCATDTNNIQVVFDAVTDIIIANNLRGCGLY
RGS7-Gao reg – RGS7-Galphao binding modulators, primary screen, biochemical, multiplexed bead flow cytometry. actives lie on both sides. 220,000 tested, 0.35% active. Guanine nucleotide-binding protein G(o) subunit alpha (Homo sapiens), P09471. binding response (% of control), % at 10 µM; in the data active = binding response below about 49% or above about 150%; inconclusive = no clear call, values can overlap the other calls; inactive = in between;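 also: fluorescent Galphao held in activated GDP-AlF4 state binding bead-coupled RGS7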
RGS16-Gao HTS – modulators of RGS16 binding to Galphao, primary screen, biochemical, human proteins, multiplexed bead flow cytometry. Regulator of G-protein signaling 16 (Homo sapiens) + Guanine nucleotide-binding protein …. bead-based flow cytometry RGS16-Galphao binding, fluorescence; actives lie on both sides. binding response (% of control), % at 10 µM. 220,000 tested, 0.38% active. AID 1441, 2008; call rule not given here;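 also: Galphao activated by GDP with aluminum fluoride before binding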
RGS4-Gao reg – modulators of RGS4 binding to Galphao, primary screen, biochemical, multiplexed bead flow cytometry | actives lie on both sides | binding response (% of control), % at 10 µM | 220,000 tested, 0.33% active | AID 1415, 2008; in the data active = binding response below about 49% or above about 150%; inactive = in between;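 also: fluorescent Galphao activated with aluminum fluoride binding bead-coupled RGS4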
Avidin fluor – green autofluorescence of compounds with avidin beads – biophysical, 488/530 nm, flow cytometry, artefact control, profiling panel; fluorescence (KMESF) at 10 µM; 220,000 tested, 0.38% active; compound fluorescence 488/530 nm; hits give high values; AID 1775, 2009; in the data active = fluorescence above about 47
GSH fluor – compound fluorescence on glutathione beads, profiling panel, artefact control, biophysical, 488/530 nm, flow cytometry; GSH beads flow cytometry, compound fluorescence 488/530 nm; hits give high values; fluorescence (KMESF) at 10 µM; 190,000 tested, 0.25% active; in the data active = fluorescence above about 89;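 also: glutathione beads carrying GST-tagged Bcl family fusion proteins plus one bare bead set; values are compound well signal with DMSO vehicle wells as background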
* = called active by the depositor; ? = inconclusive; . = no result given; [ ] = another dose, or the depositor's remark. The list is not random: actives were taken first. Their share in the collection is about 1.2%.

SMILES | RGS8-Gao reg | RGS7-Gao reg | RGS16-Gao HTS | RGS4-Gao reg | Avidin fluor | GSH fluor
CCOC(=O)C1(Cc2ccc(Cl)cc2)CCN(C(=O)c2cnc(C)cn2)CC1 | 94 | ? | 100 | 85 | 5 | .
O=C(Cn1c(-c2cscn2)nc2ccccc21)Nc1ccccc1F | 104 | 112 | 118 | 103 | 50* | 14
Cc1ccc(Nc2c3c(nc4ncnn24)CCC3)cc1 | 98 | 142 | 101 | 105 | 82* | 37
CC(Sc1nnc(Cc2cccs2)n1C1CCCCC1)C(=O)N1CCc2ccccc21 (centres undefined) | 97 | 104 | 98 | 98 | 48* | 17
CCOc1ccc(C(=O)NNC2CC(=O)N(Cc3ccc(Cl)cc3)C2=O)cc1OC (centres undefined) | 101 | 109 | 103 | 104 | 8 | 16
COc1cc(C(=O)NNC(=S)NC(=O)/C=C/c2ccccc2)cc(OC)c1OC | 102 | ? | 102 | 99 | 4 | .
Cc1cccc(OCCC(=O)OCC(=O)N2CCc3ccccc32)c1 | 103 | 116 | 106 | 104 | 54* | 21
COc1cc(OC)cc(C(=O)N[C@H](C(=O)Nc2nc(-c3ccc(OC)c(OC)c3)cs2)C(C)C)c1 | 101 | ? | 104 | 103 | 16 | .
C=CCn1c(=N)c(C#N)cc2c(=O)n3ccccc3nc21 | 103 | 99 | 103 | 104 | 7 | 104*
CC(=O)Nc1nc(CC(C)C)cc(-c2ccco2)c1C#N | 101 | 109 | 102 | 105 | 57* | 21
CC(=O)Nc1nnc(Cc2ccccc2)s1 | 110 | 107 | 108 | 108 | 7 | 264*
CC(=O)N=c1sc2ccccc2n1C | 100 | 102 | 101 | 100 | 32 | 28
O=C(CSc1nc2c(c(=O)n1-c1ccccc1)SCC2)NCC1CCCO1 (centres undefined) | 101 | ? | 100 | 100 | 8 | .
Cc1nnc(-c2cnn(-c3ccccc3)c2N)n1Cc1cccc(C(F)(F)F)c1 | 104 | 103 | 105 | 106 | 17 | 12
CC(=O)N1c2ccccc2NC2=C(C(=O)CCC2)C1c1cccnc1 (centres undefined) | 96 | 105 | 105 | 97 | 49* | 19
COC(=O)c1sccc1NC(=O)CC1C(=O)NCCN1C(=O)c1ccc(N(C)C)cc1 (centres undefined) | 99 | ? | 95 | 86 | 8 | .
Cn1c(-c2ccc(F)cc2)cnc1NCc1cc2c(cc1[N+](=O)[O-])OCO2 | 104 | 104 | 110 | 103 | 15 | 9
O=C(CSC1c2ccccc2C(=O)N1c1ccccc1)N1CCOCC1 (centres undefined) | 97 | 100 | 91 | 99 | 6 | 8
CCS(=O)(=O)Nc1cccc(C2=NN(S(=O)(=O)c3ccc(C)cc3)C(c3ccco3)C2)c1 (centres undefined) | 100 | 105 | 101 | 97 | 6 | 13
COc1ccccc1NC(=O)N1CCN(C)CC1 | 97 | 96 | 99 | 96 | 12 | 12
O=C(O)C(Cc1cc2ccccc2[nH]1)N1C(=O)C2CC=C(Cl)CC2C1=O (centres undefined) | 97 | 97 | 104 | 99 | 7 | 117*
CCc1ccc(-c2nc(NC(=S)NC(=O)c3cccs3)sc2C)cc1 | 98 | 114 | 98 | 99 | 57* | 24
COc1ccc(N2C(=O)C3CCCN3C2=O)cc1 (centres undefined) | 103 | 116 | 104 | 104 | 65* | 17
CC(Oc1ccc(Cl)cc1Cl)c1nc(-c2ccc(NC(=O)c3ccncc3)cc2)no1 (centres undefined) | 94 | 96 | 101 | 102 | 4 | 97*
CCC1(C)NC(=O)N(CC(=O)Nc2sc3c(c2C(N)=O)CCC3)C1=O (centres undefined) | 86 | 77 | 1 | 83 | 3 | 222*
O=C(CCN1CCC(c2cccs2)=N1)c1cccs1 | 106 | ? | 112 | 110 | 4 | .
COc1ccc(-n2c(=O)c3ccccc3n(Cc3ccc(F)cc3)c2=O)cc1OC | 96 | 139 | 103 | 102 | 104* | 20
Cc1cc(/C(N)=N/OC(=O)c2ccccc2Cl)no1 | 102 | ? | 104 | 98 | 7 | .
